Over roughly 33,000 sequences, “E-score (-0.5 to 0.5)” has its median near -0.041; the highest 2% begin near 0.37. What follows is part of a selection rich in the highest values, with near analogues and random picks from the rest.
What follows are sequences tested against T1, Ecm22 (UniProt Q05958) (assay: PBM E-score (8-mer binding enrichment) (E-score (-0.5 to 0.5)); higher = stronger / more preferred TF binding). Details: protein concentration: 200 nM; construct: GST-full length.
T1 sequence: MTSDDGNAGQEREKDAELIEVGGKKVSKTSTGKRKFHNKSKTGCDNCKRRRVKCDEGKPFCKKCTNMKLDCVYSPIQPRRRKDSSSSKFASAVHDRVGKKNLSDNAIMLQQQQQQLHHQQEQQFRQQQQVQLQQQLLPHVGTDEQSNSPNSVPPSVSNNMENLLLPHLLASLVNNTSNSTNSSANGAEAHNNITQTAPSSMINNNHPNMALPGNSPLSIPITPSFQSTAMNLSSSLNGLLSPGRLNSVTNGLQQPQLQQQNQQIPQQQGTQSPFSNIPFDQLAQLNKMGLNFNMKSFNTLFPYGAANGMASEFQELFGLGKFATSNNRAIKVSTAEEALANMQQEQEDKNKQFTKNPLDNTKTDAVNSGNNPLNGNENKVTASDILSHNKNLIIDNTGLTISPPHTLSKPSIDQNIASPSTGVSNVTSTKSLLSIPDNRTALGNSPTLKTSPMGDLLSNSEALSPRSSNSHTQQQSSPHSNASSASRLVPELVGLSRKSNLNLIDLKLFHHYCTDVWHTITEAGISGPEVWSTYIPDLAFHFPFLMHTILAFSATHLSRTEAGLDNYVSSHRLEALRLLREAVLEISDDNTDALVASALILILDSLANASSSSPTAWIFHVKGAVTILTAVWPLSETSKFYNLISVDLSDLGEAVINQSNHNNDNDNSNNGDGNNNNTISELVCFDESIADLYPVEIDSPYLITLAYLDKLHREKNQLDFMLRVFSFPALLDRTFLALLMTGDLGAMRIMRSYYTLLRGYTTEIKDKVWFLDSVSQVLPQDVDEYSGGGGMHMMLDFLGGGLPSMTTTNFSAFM
Method: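 Universal 'all 10-mer' protein binding microarrays (Agilent AMADID 015681) probed with GST-tagged S. cerevisiae TFs (full-length or DBD) made by in vitro transcription/translation (PURExpress), about 100-200 nM. Bound TF was detected with fluorescent anti-GST. Each ungapped 8-mer (which stands for itself and its reverse complement) is scored by the PBM enrichment score (E-score), a modified Wilcoxon-Mann-Whitney statistic from -0.5 to +0.5, computed with the Universal PBM Analysis Suite. Scale: above 0.35 generally sequence-specific binding.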

| Sequence | PBM E-score |
| --- | --- |
| GAGAGACC | -0.21 |
| AAGCGGTA | 0.145 |
| ACGTAGTC | -0.158 |
| TTACGCAA | 0.115 |
| AAACGAGC | 0.482 |
| ACGACGGA | 0.388 |
| CTTTACGA | 0.464 |
| ATACGGCG | 0.406 |
| AGGAATAT | 0.06 |
| CGTCGTGC | 0.177 |
| GGTTCCCA | -0.173 |
| GACTCGCA | 0.151 |
| GTCCAGCA | -0.169 |
| GACGAAAA | 0.196 |
| CACGGTAC | 0.113 |
| GTCGCTTA | 0.37 |
| CGAACGCG | 0.198 |
| AAGATACA | -0.046 |
| ACGTAAAA | 0.243 |
| ATCGCTTA | 0.327 |
| CCTTACGC | 0.205 |
| AGCCTAAC | -0.0712 |
| AAGCGCAC | 0.0929 |
| ACGAGGGA | 0.41 |
| GGAACGAA | 0.489 |

| Sequence | PBM E-score |
| --- | --- |
| CGTTACGC | 0.256 |
| CTCAACCC | -0.14 |
| ACCTTCGC | 0.143 |
| CATTCGTC | 0.112 |
| GGAACAGA | -0.378 |
| AATCTCGA | 0.0888 |
| GTGTCGCA | 0.162 |
| AAACGGTG | 0.376 |
| TACGTATA | 0.401 |
| AACTTAGA | -0.0444 |
| CACGGTTA | 0.0472 |
| GTAACCGA | 0.332 |
| AGTTCCTC | -0.117 |
| TCGCACCA | 0.324 |
| AGTGCGTA | 0.14 |
| ACATACGA | 0.466 |
| ATTACGAC | 0.367 |
| ATCGTATC | 0.418 |
| CGCTCGGA | 0.252 |
| CCGACGAG | 0.165 |
| CCAGTTGC | -0.196 |
| GCAAATGA | 0.0372 |
| CCGAGAAA | 0.247 |
| ACGAACAT | 0.386 |
| TACGACCA | 0.449 |

| Sequence | PBM E-score |
| --- | --- |
| CCCGTTCG | 0.196 |
| GCTCAGGA | -0.107 |
| CGTATGAC | 0.407 |
| CGTACACA | 0.402 |
| GCGCTTAA | 0.0179 |
| AGCAACGA | 0.407 |
| AAGTACCG | 0.152 |
| CATACGGA | 0.362 |
| CCGAGCCA | 0.138 |
| GACGACCA | 0.097 |
| CGACGAGC | 0.162 |
| AGATACGG | 0.28 |
| GTAAACAA | 0.279 |
| CACGATTA | 0.1 |
| AATCGTCC | 0.0602 |
| ACGTCGTG | 0.117 |
| ATTTACGA | 0.453 |
| ACGATACG | 0.383 |
| ACCCGTAT | 0.391 |
| ACGCCCAC | -0.181 |
| CAGGCTTA | -0.245 |
| GACGTATA | 0.365 |
| AGTCTACC | -0.156 |
| CCGACCTA | 0.0401 |
| ACGACTCT | 0.308 |

| Sequence | PBM E-score |
| --- | --- |
| GAGTCACA | 0.0764 |
| GCACGGCA | -0.0485 |
| ACGAAGCG | 0.317 |
| CTCGTTTC | 0.453 |
| ACTCGGTC | 0.229 |
| AACCGAAA | 0.235 |
| GCATACGC | 0.199 |
| TACGAGTA | 0.467 |
| GTTACACA | -0.0371 |
| CATACCGC | -0.0365 |
| AGTACACA | 0.18 |
| ATCTACCC | 0.0111 |
| CGTGGATC | -0.0292 |
| ACAAGCCG | -0.0164 |
| CGCCCGAA | 0.0388 |
| ACGAGGAA | 0.375 |
| AGTTTAAG | -0.127 |
| TACGGACA | 0.258 |
| ACGAGCAA | 0.288 |
| CTTTTTTA | -0.19 |
| GGACGAGA | 0.0358 |
| CGGATACA | 0.162 |
| ATCATACC | 0.00527 |
| AATCGTCT | 0.0505 |
| ACTGGATG | -0.18 |

| Sequence | PBM E-score |
| --- | --- |
| CAAGTATG | -0.112 |
| CGGCATCA | 0.0766 |
| ATCGTTTA | 0.483 |
| CATTAGGG | -0.168 |
| ACACGAAG | 0.249 |
| CGAATACG | 0.362 |
| TAATCGGA | 0.16 |
| AGGCTCAG | -0.211 |
| ATCGGGCA | -0.122 |
| AACGAGAT | 0.438 |
| AACGATCC | 0.307 |
| CCTTCGCA | 0.183 |
| AGTGCTGG | -0.152 |
| CATCGTGC | 0.164 |
| CTCGTAGA | 0.376 |
| TCGGATAA | 0.372 |
| CCGGTACC | -0.103 |
| AGCAGCCT | -0.102 |
| CCCGTAGA | -0.00351 |
| AGTAAACA | 0.0411 |
| CCGAGGAC | 0.207 |
| ACCTTCGG | 0.188 |
| ACTTCGTA | 0.434 |
| CACGATCA | -0.00633 |
| ACAACTCC | -0.151 |

| Sequence | PBM E-score |
| --- | --- |
| CCTTAGCA | -0.287 |
| CGCGATAG | 0.135 |
| CGTATCAA | 0.386 |
| AACGAAGG | 0.398 |
| CGAAACGC | 0.0992 |
| CACGACGA | 0.108 |
| GTAAAGCA | 0.0968 |
| AGGAGTAT | -0.109 |
| ACTTCCAA | -0.156 |
| ACGGAGGA | 0.151 |
| CTACGGAA | 0.0649 |
| AGAGACGC | 0.0019 |
| ACCCCCCT | -0.25 |
| AAGGTACT | 0.0334 |
| CTTCTAAA | -0.0244 |
| CAAGGGAG | 0.062 |
| ACCGTATC | 0.346 |
| ATACGATC | 0.457 |
| TCACCAAA | 0.0237 |
| AGAACGTC | -0.0743 |
| CATCCCCC | -0.207 |
| AGCTGAAA | -0.106 |
| ATGCCATA | 0.0201 |
| CTGGATGC | -0.159 |
| CGTACGTC | 0.356 |

| Sequence | PBM E-score |
| --- | --- |
| CCCCCTGC | -0.162 |
| CGGCACTA | -0.0606 |
| ATCTCGTG | 0.193 |
| GTAGCAAA | 0.0111 |
| CACGACAA | 0.09 |
| GCCTCGAA | 0.0731 |
| GCATCCGC | -0.18 |
| CCTAGCAG | -0.263 |
| GTCATAGA | -0.115 |
| CGAACGCC | 0.0398 |
| ATCTACGA | 0.304 |
| AAGAACCC | -0.0304 |
| CAATTGAC | -0.0565 |
| TACGAGCA | 0.467 |
| AGAGGGTA | -0.0925 |
| ATCGACTG | 0.076 |
| CCTATGGA | -0.192 |
| CCAGGGCA | -0.108 |
| GAGCTTAA | 0.0486 |
| ATACGGGC | 0.413 |
| ACGCATCA | 0.0479 |
| CACGACCG | 0.0498 |
| CATCGTGA | 0.108 |
